RAD52 anneal inh: blocks human RAD52 DNA annealing; P43351; recombinant RAD52 DNA annealing, FRET fluorescence; inhibition, % at 18.7 µM; hit rate 0.46% among 360,000; AID 651710;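 active = every replicate showing at least 50% inhibition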
RAD54 inh: inhibitors of human RAD54 branch migration. Q92698. RAD54 Holliday junction branch migration, FAM/BHQ fluorescence. inhibition, % at 10.4 µM. hit rate 0.14% among 360,000;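 active = mean normalized replicate activity at least 40 and at least half of replicates scoring 40 or more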;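 note: 0% = median of neutral control wells and 100% = median of positive control wells; inhibitors cause a drop in the FAM fluorescence signal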
NSD2 HMT inh: inhibitors of human histone methyltransferase NSD2. inhibition, % at 12.5 µM. hit rate 0.54% among 310,000. O96028. AID 743445. NSD2 peptide methylation, AlphaScreen, 120 min; in the data active = inhibition above about 50%
N-glyco inh: N-linked glycosylation inhibition; reporter increase, % at 12.5 µM; D54 ERlucT glycosylation luciferase reporter, 24 h; percent of 100 nM tunicamycin response; hit rate 0.23% among 360,000; AID 588692;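 active = mean luciferase reporter signal, scaled so untreated is 0 and the glycosylation-blocking control 100, at or above a set limit in every replicate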;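 note: luciferase carries N-glycosylation sites so blocking glycosylation raises the light; 0% = median of neutral control wells and 100% = median of 100 nM tunicamycin wells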
Casp6 inh: caspase-6 (human) enzyme inhibition | hit rate 0.53% among 350,000 | P55212 | inhibition, % at 12.5 µM | purified caspase-6, Z-VEID-R110 cleavage fluorescence;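 active = mean inhibition across replicates at least about 35%, with every replicate also reaching that limit, limit read from the data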;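 note: 0% = median of neutral control wells and 100% = no fluorescence left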
Active calls of the source: *; / = no result given; ! = repeats disagree. Hits are enriched below; roughly 1.2% of the tested compounds scored in any of these assays.

SMILES	RAD52 anneal inh	RAD54 inh	NSD2 HMT inh	N-glyco inh	Casp6 inh
Cn1nc(C(F)(F)F)c(/C=N/OC(=O)c2ccccc2Cl)c1SCc1ccc(Cl)cc1	/	1	-1	61*	/
Cc1ccc(OCC(=O)c2c(N)n(C)c(=O)n(C)c2=O)c([N+](=O)[O-])n1	-50	3	16	1	35*
CN1CCN(NC(=O)NC2CCCCC2)CC1	0	20	1	1	41*
C[C@H]1CN([C@@H](C)CO)C(=O)Cc2cc(NC(=O)CCC(F)(F)F)ccc2O[C@H]1CN(C)S(=O)(=O)c1ccc(F)cc1	-1	-1	/	40*	0
COc1ccccc1NC(=O)COC(=O)c1cc2c(s1)CCC2	-26	/	-4	-1	64*
CCC(=O)c1ccc(N2CCN(C(=O)c3ccccc3)CC2)c(F)c1	-9	/	0	-3	88*
CCOCCCNC(=O)C1c2ccccc2Oc2ccccc21	-13	-4	-1	-2	41*
CN(C)CCCN1C(=O)c2cccc3c(Br)ccc(c23)C1=O	-4	/	14	40*	-2
CCN1/C(=C/c2ccc3cc(C)ccc3[n+]2CC)Sc2ccc3sccc3c21	/	/	/	-18	/
O=C(Nc1ccn(CCCN2CCN(c3ccccc3)CC2)c(=O)n1)OCc1ccccc1	3	4	/	-5	-5
CN1[C@H](C(=O)NC2CCC2)[C@@H](CO)[C@@H]2Cn3c(ccc(/C=C/c4ccccc4)c3=O)[C@@H]21	-13	-2	/	/	6
O=C(C1CC1)N1C[C@@H]2N[C@H](C1)C2c1ccc(/C=C/c2ccccc2)cc1 (stereo not given in full)	51*!	/	/	/	/
COc1cc(/C=C2/C(=O)N(C)C(=S)N2C)ccc1OCc1cccc(F)c1	-204	-2	0	34*	-5
CCC(=O)N1CC2(C1)CN(C(=O)Nc1ccccc1F)[C@H](CO)c1[nH]c3cc(OC)ccc3c12	2	/	/	/	6
O=C(C[C@@H]1CC[C@@H]2[C@H](COC[C@@H](O)CN2S(=O)(=O)c2ccccc2)O1)N1CCOCC1	10	3	/	/	1
ON=C(c1ccccc1)c1ccc2c3c(cccc13)CC2	10	5	13	-2	-1
CCNC(=O)COC(=O)/C=C/c1cccs1	-11	-1	3	0	-1
COc1ccc(CN(C)C[C@H]2OCCCC[C@H](C)Oc3ccc(NS(=O)(=O)c4ccc(Cl)cc4)cc3C(=O)N([C@H](C)CO)C[C@H]2C)cc1	18	-9	/	/	0
CCOc1ncccc1C(=O)Nc1cc2c(cc1Br)OCCO2	-23	-1	0	41*	0
CCCC(=O)Nc1ccc2c(c1)C(=O)N(C)[C@H]1CC[C@H](CC(=O)Nc3cccc(F)c3)O[C@@H]1CO2	9	/	/	/	1
O=C(NCC1CCCO1)C(c1ccc(F)cc1)N(CC1CCCO1)C(=O)c1ccc(-c2ccccc2)[nH]1 (stereo not given)	-14	/	2	1	48*
CCOc1ccc(S(=O)(=O)Nc2ccc(C(=O)N/N=C/c3c(C)nn(-c4ccccc4)c3N3CCCC3)cc2)cc1	-13	/	0	-1	62*
CC1=NN(c2ccccc2)C(=O)C1/C=C1\NC(=S)NC1=O (stereo not given)	-72	-3	102*	2	/
c1ccc(C2=Nn3c(nnc3-c3n[nH]c4c3CCC4)SC2)cc1	/	2	0	38*	/
Fc1cccc(CN2C[C@@H]3N[C@H](C2)[C@@H]3c2ccc(-c3cccc(F)c3)cc2)c1	86*	/	/	/	-1
SMILES	RAD52 anneal inh	RAD54 inh	NSD2 HMT inh	N-glyco inh	Casp6 inh
CN1C(=O)c2cc(NC(=O)c3ccc(F)cc3)ccc2OC[C@@H]2O[C@@H](CC(=O)N3CCOCC3)CC[C@@H]21	-8	0	/	/	-1
Cc1ccc(NC(=O)c2noc3c2CCC3)cc1C	-7	/	10	-18	54*
Cc1ccc(-c2nc(NC(=O)CSc3cc(C)c4ccccc4n3)ns2)cc1	-15	-2	/	0	-2
CC1CCC2(CC1)NC(=O)N(CC(=O)Nc1sc3c(c1C(N)=O)CCC3)C2=O (stereo not given)	-69	/	2	14	42*
S=c1[nH]nc(-c2cc(-c3ccccc3)n[nH]2)n1/N=C/C=C/c1ccco1	-10	12	9	2	11
CCN1[C@@H]2c3ccc(C4=CCCC4)c(=O)n3C[C@H]1[C@H](CO)[C@H]2C(=O)N[C@@H](C)c1ccccc1	-33	2	/	/	-1
CN(C)C(=O)c1cccc(-c2ccc([C@H]3[C@@H](CO)N4CCCCN(CCC(F)(F)F)C[C@H]34)cc2)c1	9	6	/	/	2
CC(C)c1cccc(-c2ccc3c(c2)S(=O)(=O)c2cccc(C(=O)NCc4ccccc4)c2C3=O)c1	-11	-11	/	92*	-3
CC(C)(C)c1nnc2sc(SCC(=O)c3ccc4c(c3)OCCO4)nn2c1=O	-1	1	-5	40*	6
CN(C)CCCNC(=O)[C@H]1[C@H](CO)[C@H]2Cn3c(cccc3=O)[C@H]2N1C(=O)Nc1ccccc1	6	4	/	/	-2
N#C[C@@H]1[C@H](c2ccc(C3=CCCCC3)cc2)[C@H](CO)N1S(=O)(=O)c1ccccc1	-48	5	/	/	-1
COc1ccc(-c2cc(C(=O)O)c(C)o2)cc1OC	/	-20	21	-18	/
O=S(=O)(c1ccc(F)cc1)N1CCCCN2[C@@H](CO)[C@H](c3ccc(-c4ccccc4F)cc3)[C@@H]2C1	59*	-6	/	/	0
CCN=C1NC(c2ccccc2)C(C(=O)OC)=C(C)N1Cc1ccc(C(F)(F)F)cc1 (stereo not given)	32	/	/	/	2
Cc1noc(C)c1NC(=O)N(C)C[C@H]1Oc2c(NC(=O)Nc3ccc(F)cc3)cccc2C(=O)N([C@H](C)CO)C[C@@H]1C	-6	-4	/	/	-2
O=C(c1ccccc1NS(=O)(=O)c1ccc([N+](=O)[O-])cc1[N+](=O)[O-])N1O[C@@H]2C=C[C@H]1C2	-11	9	/	3	37*
O=C(C[C@@H]1CC[C@H]2[C@@H](COC[C@H](O)CN2CC2CCCC2)O1)NCC1CC1	8	/	/	/	1
Nc1cc2c(cc1Br)-c1c(C(=O)O)cccc1C2O (stereo not given)	-4	/	-1	35*	4
CCOc1cc(C(=O)Nc2ccc(N3CCOCC3)cc2)cc(Br)c1OC	-6	-4	4	32*	/

Screens (PubChem)
